# Measurements taken from PubChem BioAssay.
# Activity calls are given as the source filed them. Unless noted, no rule for the calls is given here.
# Key:
# [1] = tested on: XIP peptide (Xip251-270) binding; test: small-molecule binders of XIP peptide, primary screen, biochemical, small-molecule microarray, fluorescence 635/667 nm, 0.1 µg/mL protein (AID 1182); settings: fluorescent protein binding, 635 nm, higher = more signal, called active from +8 up or from −8 down
# XIP peptide (Xip251-270) = test: small-molecule binders of XIP peptide, primary screen, biochemical, small-molecule microarray, fluorescence 635/667 nm, 0.5 µg/mL protein (AID 1183); settings: small-molecule microarray binding, fluorescence 635 nm; higher = more signal
# [2] = Plasmodium falciparum growth inhibition, primary screen, strain 3D7, DAPI fluorescence, 100 nL (AID 1184);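 also: parasites grown inside human red blood cells in medium with human serum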; settings: P. falciparum 3D7 growth, 3 d, higher = more signal
# [3] = molecular target: Homeobox protein Hox-A13 (Mus musculus) (UniProt Q62424); test: inhibitors of HoxA13-DNA binding, primary screen, biochemical, fluorescence polarization, labeled oligonucleotide (AID 1185); settings: 15 min, higher = more signal, called active from +8 up or from −8 down
# Homeobox protein Hox-A13 (Mus musculus), sequence (Q62424 whole entry, looked up): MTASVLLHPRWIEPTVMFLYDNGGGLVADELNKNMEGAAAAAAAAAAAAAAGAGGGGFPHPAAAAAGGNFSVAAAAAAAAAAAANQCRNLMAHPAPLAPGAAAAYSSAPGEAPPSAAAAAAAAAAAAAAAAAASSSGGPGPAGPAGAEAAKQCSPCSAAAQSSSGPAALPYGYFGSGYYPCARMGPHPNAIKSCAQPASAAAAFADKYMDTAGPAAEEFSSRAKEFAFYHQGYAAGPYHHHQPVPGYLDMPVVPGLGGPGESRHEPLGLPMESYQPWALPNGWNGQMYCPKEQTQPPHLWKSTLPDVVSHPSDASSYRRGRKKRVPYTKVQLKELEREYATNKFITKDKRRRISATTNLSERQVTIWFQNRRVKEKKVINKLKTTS
# [4] = inhibitors of hydroxyurea-induced Chk1 phosphorylation, primary screen, imaging, HeLa, phospho-Chk1 antibody, percent positive cells (AID 1186); settings: hydroxyurea-induced phospho-Chk1 immunofluorescence imaging, higher = more signal
# [5] = inhibitors of hydroxyurea-induced Chk1 phosphorylation, primary screen, imaging, HeLa, phospho-Chk1 nuclear intensity (AID 1187); settings: hydroxyurea-induced phospho-Chk1 immunofluorescence imaging, higher = more signal
SMILES,composite z-score [1],composite z-score (XIP peptide (Xip251-270)),z-score [2],z-score [3],z-score [4],z-score [5]
COCCn1c(C(=O)N2CCCC2)cc2c1C[C@H]1CN(C(=O)c3ccccc3)[C@@](Cc3ccc(OC)cc3)(C(=O)OC)[C@@H]21,0.541 (inactive),0.603,-1.55,-4.97 (inactive),-0.598 (inactive),-0.634 (inactive)
C=CCOC(=O)[C@@H]1[C@H]2C(=O)O[C@H](c3ccccc3)[C@H](c3ccccc3)N2[C@H](c2ccc(OCCOC(=O)[C@H]3C[C@H]4C(=O)N[C@@H](CCCC[N+](C)(C)C)C(=O)N4[C@H]3c3cccc(OCCO)c3)cc2)[C@@]12C(=O)Nc1ccc(I)cc12,1.31 (inactive),0.646,-1.82,1.38 (inactive),-0.118 (inactive),-0.176 (inactive)
C[N+](C)(C)CCCC[C@@H]1NC(=O)[C@H]2C[C@@H](C(=O)O)[C@@H](c3cccc(OCCO)c3)N2C1=O,3.68 (inactive),0.809,-0.255,-0.304 (inactive),0.336 (inactive),0.213 (inactive)
CCCC[C@H]1C[C@@H]1[C@@H]1N(P(=O)(c2ccccc2)c2ccccc2)[C@](CO)(c2ccccc2)CC12CC2,-0.131 (inactive),0.518,0.791,-2.7 (inactive),0.335 (inactive),0.514 (inactive)
COC(=O)[C@@]1(Cc2ccccc2)[C@H]2c3cc(C(=O)N(C)C)n(Cc4ccccc4)c3C[C@H]2CN1C(=O)c1ccccc1,0.394 (inactive),0.225,-1.43,-5.49 (inactive),1.54 (inactive),0.928 (inactive)
C=CCN1Cc2ccccc2C[C@@]2(COC(c3ccc(OCCCO)cc3)=N2)C1=O,0.415 (inactive),0.793,-1.85,-3.96 (inactive),-0.221 (inactive),-0.208 (inactive)
C=CCCN(CC#C[C@H]1Oc2ccccc2S(=O)(=O)N2CCC[C@@H]12)S(=O)(=O)c1ccc(C)cc1,-0.183 (inactive),-0.0455,-1.53,-2.47 (inactive),0.508 (inactive),0.431 (inactive)
O=C1O[C@H](c2ccccc2)[C@H](c2ccccc2)N2[C@H]1[C@@H](C(=O)NC[C@H](O)c1ccccc1)[C@]1(C(=O)Nc3ccc(C#CC4=CCCCC4)cc31)[C@H]2c1ccc(O)cc1,0.447 (inactive),0.766,-1.53,0.685 (inactive),0.577 (inactive),1.25 (inactive)
O=C1OCC=C[C@H]2OC34C=CCN(c5ccc(Cl)cc5)C(=O)[C@H]3N(CCCO)C(=O)[C@@H]4[C@@H]12 (some centres undefined),1.92 (inactive),-0.501,-1.39,-2.31 (inactive),-0.0921 (inactive),-0.389 (inactive)
CC(=O)n1cc(C(O)C2C=CC3C(=O)N(c4ccccc4)C(=O)C3N2Nc2ccc(C#N)cc2)c2ccccc21 (centres undefined),1.16 (inactive),0.786,0.429,-3.54 (inactive),-0.199 (inactive),-0.217 (inactive)
CCCC[C@@H]1C[C@H]1[C@@H](NC(=O)c1ccccc1)c1ccc(-c2ccccc2)cc1,0.397 (inactive),-0.0572,-0.0371,-3.63 (inactive),-0.0528 (inactive),0.215 (inactive)
CN(C)CCCCCCNC(=O)[C@@H]1C[C@@H]2C(=O)NCC(=O)N2[C@@H]1c1cccc(OCCO)c1,0.096 (inactive),0.851,0.331,-2.07 (inactive),0.491 (inactive),0.797 (inactive)
O=C1O[C@@H](c2ccccc2)[C@@H](c2ccccc2)N2[C@@H](c3ccc(O)cc3)[C@]3(C(=O)Nc4ccc(C#CCCO)cc43)[C@@H](C(=O)O)[C@H]12,0.665 (inactive),0.785,-0.63,-4.56 (inactive),0.0686 (inactive),0.632 (inactive)
C=C(COC)C(=O)CC[C@@H](OC(=O)c1ccccc1-c1ccccc1C(=O)O)c1ccc(CO)o1,-0.5 (inactive),0.633,1.47,-4.32 (inactive),1.37 (inactive),0.477 (inactive)
O=c1cccc(-c2ccccc2)o1,-0.724 (inactive),0.765,0.495,-1.85 (inactive),0.403 (inactive),0.0838 (inactive)
CN1C(=O)C2C=CC(C(O)c3ccc(Br)cc3)N(Nc3ccccc3)C2C1=O (centres undefined),-0.115 (inactive),0.0244,0.672,-1.23 (inactive),0.247 (inactive),-0.122 (inactive)
CCCC[C@@H]1C[C@H]1[C@@H](NC(=O)c1ccco1)c1ccccc1,-0.153 (inactive),-0.041,-1.46,-2.46 (inactive),0.243 (inactive),0.428 (inactive)

SMILES,composite z-score [1],composite z-score (XIP peptide (Xip251-270)),z-score [2],z-score [3],z-score [4],z-score [5]
CN1C(=O)C2C(C1=O)C1C=C(c3ccc(CO)cc3)C2C(C2CC2)N1Cc1sc2ccccc2c1Cl (centres undefined),0.406 (inactive),0.745,-1.9,-3.23 (inactive),0.21 (inactive),0.442 (inactive)
NC(=O)NCC#Cc1ccc2c(c1)[C@]1(C(=O)N2)[C@H](c2ccccc2OCCO)N2[C@H](c3ccccc3)[C@H](c3ccccc3)OC(=O)[C@H]2[C@@H]1C(=O)N1CCCCCCC1,0.909 (inactive),0.633,-2.04,3.45 (inactive),0.264 (inactive),0.69 (inactive)
CC(c1ccccc1)C(O)C1C=CC2C(=O)N(Cc3ccccc3)C(=O)C2N1n1cnnc1 (centres undefined),-0.429 (inactive),0.908,-0.864,-1.93 (inactive),0.106 (inactive),-0.634 (inactive)
O=C1OCCC/C=C\[C@H]2OC34C=CCN(CCN5CCOCC5)C(=O)[C@H]3N(CCO)C(=O)[C@@H]4C12 (some centres undefined),0.489 (inactive),-0.979,-1.22,-5.83 (inactive),-0.225 (inactive),0.264 (inactive)
C=CCC(OC(C)=O)[C@@H]1[C@@H](N(Cc2ccc(-c3ccccc3)cc2)C(=O)c2ccc(C)cc2)c2cc(OCCCO)ccc2N1C(=O)c1ccc2ccccc2n1 (some centres undefined),-0.218 (inactive),-0.876,-0.62,-1.29 (inactive),-0.641 (inactive),-0.346 (inactive)
CC1CC/C=C\[C@H]2OC34C=CCN(CCN5CCOCC5)C(=O)[C@H]3N(CCCCCO)C(=O)[C@@H]4C2C(=O)O1 (some centres undefined),-0.173 (inactive),-1.32,-0.143,-5.32 (inactive),-0.0913 (inactive),-0.364 (inactive)
COC(=O)[C@@]1(Cc2ccc(OC)cc2)[C@H]2c3cc(C(=O)N(C)C)n(CCSCCO)c3C[C@H]2CN1C(=O)c1ccccc1,0.149 (inactive),0.504,-1.48,-5.09 (inactive),-0.02 (inactive),0.101 (inactive)
O=C1C2C=CC(C(O)c3ccccn3)N(Nc3ccccc3F)C2C(=O)N1c1ccccc1 (centres undefined),-0.035 (inactive),0.796,-0.0664,-2.54 (inactive),-0.0045 (inactive),-0.176 (inactive)
O=C1O[C@@H](c2ccccc2)[C@@H](c2ccccc2)N2[C@@H](c3ccc(O)cc3)[C@]3(C(=O)Nc4ccccc43)[C@@H](C(=O)N3CCCCCCC3)[C@H]12,3.19 (inactive),0.862,-1.54,3.1 (inactive),0.242 (inactive),0.883 (inactive)
C=C[C@H](C)[C@H](O)c1ccc(OCCO)cc1,-0.199 (inactive),-0.143,-0.996,-0.499 (inactive),-0.82 (inactive),-0.216 (inactive)
CC(C)NC(=O)[C@@]1(c2ccc([N+](=O)[O-])cc2)CC(=O)N(C(C)C)[C@@H]1c1ccc(CO)cc1,0.508 (inactive),0.316,0.468,-2 (inactive),-0.403 (inactive),-0.102 (inactive)
CO[C@H]1O[C@H](CO)[C@@H](OC(=O)Nc2ccc3c(c2)OCO3)[C@H](OC(=O)Nc2ccc3c(c2)OCO3)[C@H]1OC(=O)Nc1ccc2c(c1)OCO2,2.3 (inactive),0.842,-2.1,-4.78 (inactive),-0.134 (inactive),0.245 (inactive)
COC(=O)[C@@]1(Cc2ccc(F)cc2)[C@H]2c3cc(C(=O)N(C)C)n(CCCNc4ccc(C(F)(F)F)cc4Cl)c3C[C@H]2CN1C(=O)c1ccccc1,0.915 (inactive),0.557,-1.39,-0.925 (inactive),0.456 (inactive),-0.225 (inactive)
O=C(NCc1ccccc1)[C@@H]1c2ccccc2C(=O)N(Cc2cc(F)cc(C(F)(F)F)c2)[C@H]1c1ccc(CO)cc1,0.818 (inactive),0.941,-0.0341,-2.88 (inactive),-1.07 (inactive),-1.29 (inactive)
COC(=O)[C@@]1(Cc2ccc(F)cc2)[C@H]2c3cc(C(=O)N(C)C)n(CCc4c[nH]c5ccc(OC)cc45)c3C[C@H]2CN1C(=O)c1ccccc1,0.661 (inactive),-0.21,-1.52,-0.694 (inactive),0.737 (inactive),0.0892 (inactive)
COC(=O)[C@@]1(Cc2ccccc2)[C@H]2c3cc(C(=O)N(C)C)n(Cc4cc(F)c(F)c(F)c4)c3C[C@H]2CN1C(=O)c1ccccc1,-0.218 (inactive),0.0006,-1.52,-4 (inactive),-0.217 (inactive),-0.227 (inactive)
Cc1ccc(N2C(=O)c3ccccc3[C@@H](C(=O)NC(C)C)[C@@H]2c2ccc(CO)cc2)nc1,0.262 (inactive),0.82,0.679,-1.68 (inactive),0.364 (inactive),0.43 (inactive)
